Test results taken from PubChem BioAssay (NCI).
The panel holds about 83,000 compounds, 20% with a hit somewhere; the sample as a whole holds those more often.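 Single-concentration screen, 48 h exposure, 96-well plates. Endpoint: percent growth. Below 10 = active.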 Unmarked numbers belong to inactive results. Active and inactive are the calls of the source.

Key:
Experiment in all cases: NCI-60 one-dose screen, 48 h (100 = growth as untreated, 0 = no growth, -100 = all killed)
Settings in all cases: 10 µM unless noted
[1] = tested on: HCT-15 colon
[2] = tested on: HT29 colon
[3] = tested on: SNB-75 CNS
[4] = tested on: SNB-19 CNS
[5] = tested on: U251 CNS
[6] = tested on: PC-3 prostate
[7] = tested on: SK-MEL-5 melanoma
[8] = tested on: UACC-62 melanoma
[9] = tested on: SK-MEL-28 melanoma
[10] = tested on: SK-MEL-2 melanoma
[11] = tested on: SN12C renal
[12] = tested on: UO-31 renal
[13] = tested on: TK-10 renal
[14] = tested on: ACHN renal
[15] = tested on: CAKI-1 renal
[16] = tested on: A498 renal
[17] = tested on: LOX IMVI melanoma
[18] = tested on: EKVX NSCLC
[19] = tested on: CCRF-CEM leukemia
[20] = tested on: MOLT-4 leukemia

Row | SMILES | growth [1] | growth [2] | growth [3] | growth [4] | growth [5] | growth [6] | growth [7] | growth [8] | growth [9] | growth [10] | growth [11] | growth [12] | growth [13] | growth [14] | growth [15] | growth [16] | growth [17] | growth [18] | growth [19] | growth [20]
1 | c1ccc2[nH]c(-c3cc(-c4ccc5c(c4)OCO5)n[nH]3)nc2c1 | 56.7% | 67.5% | 33.8% | 68.3% | 36.6% | 50.4% | 13.2% | 49.7% | 71.3% | 41% | 62.9% | 66.7% | 86% | 45.6% | 55.1% | 71.8% |  |  |  | 
2 | O=C(O[C@@H]1Cc2c(O)cc(O)cc2O[C@@H]1c1cc(O)c(O)c(O)c1)c1cc(O)c2c(c1)OCO2 | 104% | 95.3% | 93.8% | 104% | 83.4% | 83.6% | 98.5% |  | 101% | 102% | 98.6% | 92.2% | 88.4% | 112% | 94.4% | 117% | 95.6% | 102% | 93% | 81.5%
3 | CCOC(=O)N1CCN(CCCCOc2ccc(C(C)(C)CC)cc2)CC1 | 87.7% | 78.1% | 106% | 108% | 88.5% | 71.5% | 88.6% |  | 100% | 95.8% | 95.7% | 83.1% | 120% | 97.3% | 85.8% | 108% | 99.7% | 99.1% | 73% | 67.2%
4 | Nc1nc(Br)nc2c1ncn2C1CC(O)C(CO)O1 (configuration not stated) | 59.1% | 66.3% | 77.4% | 48.6% | 68.7% | 70.1% | 51.2% |  | 95.8% | 102% | 52.1% | 34.1% | 71.2% | 29.8% | 50.9% | 89.4% | 82.4% | 71% | 27.4% | 27.7%
5 | N#Cc1cnc2cc(OC[C@@H](O)CO)c(NC(=O)C3CCCC3)cc2c1Nc1ccc(OCc2cccc(F)c2)c(Cl)c1 | 29.4% | -11.3% (active) | -0.333% (active) | 65.3% | 61.9% | -58.9% (active) | 61.5% |  | -85.2% (active) | -56.9% (active) | 13.8% | 35.3% | 29.5% | 40.2% | 59.4% | 55.5% | -84.8% (active) | -36.8% (active) | -26.8% (active) | 6.26% (active)
6 | O=[N+]([O-])c1ccc(N/N=C(\C(=N/Nc2ccc([N+](=O)[O-])cc2[N+](=O)[O-])c2ccccc2)c2ccccc2)c([N+](=O)[O-])c1 | 84.3% | 63.5% | 99% | 102% | 36.4% | 85.2% | 94.3% |  | 101% | 95.9% | 97.5% | 86.4% | -1.75% (active) | 95.7% | 81.1% | 103% | 97.7% | 108% | 58.4% | 92.2%
7 | Cn1c(=O)c2c(nc(Br)n2CC(=O)Nc2ccc(F)cc2)n(C)c1=O | 115% | 97.8% | 83.4% | 97.5% | 100% | 75.5% | 104% |  | 118% | 99.1% | 109% | 80.9% | 115% | 104% | 95.9% | 117% | 96.7% | 102% | 90.1% | 91.9%
8 | O=C(NCN1C(=O)c2cccc3cccc(c23)C1=O)N1CCC(Cc2ccccc2)CC1 | 104% | 70.1% | 89.4% | 92.5% | 97.5% | 72.9% | 101% |  | 107% | 103% | 99.2% | 72.2% | 98% | 101% | 82.9% | -36% (active) | 97.5% | 93.4% | 79.9% | 84.7%
9 | Cc1ccc(-c2nn(Cc3cn(-c4cc(C)nc5ccccc45)nn3)c3ncnc(N)c23)cc1 | 57% | 49.8% | 15.5% | 53.2% | 71.8% | 49% | 40.7% |  | 68.7% | 76.2% | 31.1% | 17.6% | 31.8% | 31.9% | 20.8% | -2.48% (active) | 52.4% | 57.3% | 63.1% | 49.9%
10 | CCN(CC)CCCCCNc1cc(OC(=O)c2ccccc2)cc2cccnc12 | 78.5% | 20.3% | 70.9% | 101% | 98.2% | 77% | 138% |  | 121% | 140% | 95% | 92.5% | 145% | 96.6% | 91% | 81.1% | 58.1% | 102% | 93.9% | 55.4%
